# Measured values published in PubChem BioAssay (NCATS).
# Results filed as inconclusive are left out. Entries that show only a call come without a potency. Activity calls are given as the source filed them. Unless noted, calls come from the whole dose curve. Square brackets hold non-standard residues; d marks the D form. Peptide text beside a SMILES is read from it. ξ: configuration not given here. d(hArg(Et2)) = CCN=C(NCC)NCCCC[C@@H](N)C(=O)O; hArg(Et2) = CCN=C(NCC)NCCCC[C@H](N)C(=O)O; Phe(4-Cl) = N[C@@H](Cc1ccc(Cl)cc1)C(=O)O; ξ2Nal = NC(Cc1ccc2ccccc2c1)C(=O)O; 3Pal = N[C@@H](Cc1cccnc1)C(=O)O; ξP = O=C(O)C1CCCN1
# Test system: not listed separately
# Assay: Cytotoxicity counterscreen for inhibitors of SARS-CoV-2 cell entry (AID 1645845); note: nearly all actives have a fitted effect of over 50% in size
# Details: cell viability (SARS-CoV-2 entry assay cells); series mostly up to 57.1 µM
# How it was run: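 Expi293F/hACE2 cells seeded overnight; cpd pin-transferred in DMSO, 1 h preincubation, + media, 48 h 37 C 5% CO2; ATPLite 1step luminescence; normalized to cells and no cells.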
row,SMILES,Potency
1,CCOC(=O)C=C(C)C=CC[C@@H](C)CCCC(C)C,inactive
2,C[C@@H]1CCC[C@H](C)N1NC(=O)c1ccc(Cl)c(S(N)(=O)=O)c1,inactive
3,CC1(C)[C@H](C=C(Cl)Cl)[C@@H]1C(=O)OCc1c(F)c(F)cc(F)c1F,inactive
4,O1[As]2O[As]1O2,inactive
5,CCCc1ccc(C(=O)O)cc1,inactive
6,C[C@]12C[C@@H]3S[C@H]3C[C@@H]1CC[C@H]1[C@H]3CC[C@@H](O)[C@@]3(C)CC[C@@H]12,inactive
7,CC(C)(C)NC(=O)[C@@H]1C[C@@H]2CCCC[C@H]2CN1C[C@@H](O)[C@H](Cc1ccccc1)NC(=O)[C@H](CC(N)=O)NC(=O)c1ccc2ccccc2n1,inactive
8,CO[C@@H]1[C@H](C)OC(O[C@H]2CC(Oc3cc4cc5c(c(O)c4c(O)c3C)C(=O)[C@@H](OC3C[C@@H](OC4C[C@H](OC6C[C@](C)(O)[C@@H](OC(C)=O)[C@H](C)O6)[C@@H](O)[C@H](C)O4)[C@H](O)[C@@H](C)O3)[C@H]([C@@H](OC)C(=O)[C@@H](O)[C@H](C)O)C5)O[C@@H](C)[C@H]2OC(C)=O)C[C@@H]1O (stereo not given in full),inactive
9,CC[C@H]1OC(=O)C[C@@H](O)[C@H](C)[C@@H](OC2OC(C)C(O)C(N(C)C)C2O)[C@@H](CCN2CCCCC2)C[C@@H](C)C(=O)/C=C/C(C)=C/[C@@H]1CN1CCCCC1 (stereo not given in full),inactive
10,O=S(O)CNc1ccc(S(=O)(=O)c2ccc(NCS(=O)O)cc2)cc1,inactive
11,CCCCC(CC)CCC(CC(C)C)OS(=O)(=O)O (stereo not given),inactive
12,CCOC(=O)[C@H](CS)NCCN[C@@H](CS)C(=O)OCC,inactive
13,O=c1[nH]cnc2c([C@@H]3N[C@H](CO)[C@@H](O)[C@H]3O)c[nH]c12,inactive
14,CO[C@H]1O[C@@H]2O[C@@]3(C)CC[C@H]4[C@H](C)CC[C@@H]([C@@H]1C)[C@@]24OO3,inactive
15,C=C1/C(=C/C=C2\CCC[C@]3(C)[C@@H]([C@H](C)CCCC(C)(C)O)CC[C@@H]23)C[C@@H](O)[C@@H](OCCCO)[C@@H]1O,inactive

# Test system: not listed separately
# Assay: Primary qHTS to identify inhibitors of SARS-CoV-2 cell entry (AID 1645846); note: nearly all actives have a fitted effect of over 45% in size; note: potency is the fitted concentration of half-maximal effect
# Details: SARS-CoV-2 pseudovirus cell entry assay, luminescence; activity change, negative = inhibition: at 57.1 µM (top of the series) unless noted
# How it was run: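 Data are normalized to wells receiving SARS-CoV-2-S pseudoparticles and those given bald particles. Entry signal was luciferase luminescence in stable hACE2 Expi293F cells, 48 hr post-infection, after 1 hr compound pretreatment.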
SMILES,Potency,"activity change, negative = inhibition"
NCCNc1ccc(NCCN)c2c1C(=O)c1ccncc1C2=O,7.94 µM (active),
CCCCCCCCCCCCCCCCCCCCCC(=O)Nc1ccn([C@@H]2O[C@H](CO)[C@@H](O)[C@@H]2O)c(=O)n1,,-93.7% [at 27.1 µM]
CC1(C)[C@H](C=C(Cl)Cl)[C@@H]1C(=O)OCc1c(F)c(F)cc(F)c1F,inactive,
C[C@]12C[C@@H]3S[C@H]3C[C@@H]1CC[C@H]1[C@H]3CC[C@@H](O)[C@@]3(C)CC[C@@H]12,inactive,

# Test system: not listed separately
# Assay: VSVG counterscreen qHTS to identify inhibitors of SARS-CoV-2 cell entry (AID 1645847); note: nearly all actives have a fitted effect of over 65% in size; note: potency is the fitted concentration of half-maximal effect
# Details: VSV-G pseudotyped particle entry, luciferase; series mostly up to 57.2 µM
# How it was run: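 Counterscreen using VSV-G (not spike) pseudotyped MLV particles on ACE2-expressing Expi293F cells after 1 h compound preincubation; infection ran 48 h at 37 °C. Data normalized to VSV-G PP and bald-PP wells.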
row,SMILES,Potency
1,NCCNc1ccc(NCCN)c2c1C(=O)c1ccncc1C2=O,3.04 µM (active)
2,CCCCCCCCCCCCCCCCCCCCCC(=O)Nc1ccn([C@@H]2O[C@H](CO)[C@@H](O)[C@@H]2O)c(=O)n1,inactive
3,CCNC(=NCCCC[C@H](NC(=O)[C@H](CC(C)C)NC(=O)[C@@H](CCCCN=C(NCC)NCC)NC(=O)[C@@H](Cc1ccc(O)cc1)NC(=O)[C@@H](CO)NC(=O)[C@H](Cc1cccnc1)NC(=O)[C@H](Cc1ccc(Cl)cc1)NC(=O)C(Cc1ccc2ccccc2c1)NC(C)=O)C(=O)N1CCCC1C(=O)N[C@H](C)C(N)=O)NCC (stereo not given in full) (Ac-[ξ2Nal][Phe(4-Cl)][3Pal][dS][dY][d(hArg(Et2))]L[hArg(Et2)][ξP][dA]-NH2),0.857 µM (active)
4,O1[As]2O[As]1O2,15.2 µM (active)
5,CO[C@@H]1[C@H](C)OC(O[C@H]2CC(Oc3cc4cc5c(c(O)c4c(O)c3C)C(=O)[C@@H](OC3C[C@@H](OC4C[C@H](OC6C[C@](C)(O)[C@@H](OC(C)=O)[C@H](C)O6)[C@@H](O)[C@H](C)O4)[C@H](O)[C@@H](C)O3)[C@H]([C@@H](OC)C(=O)[C@@H](O)[C@H](C)O)C5)O[C@@H](C)[C@H]2OC(C)=O)C[C@@H]1O (stereo not given in full),0.0482 µM (active)

# Biological target: Glutathione peroxidase 1 (Homo sapiens) (UniProt P07203)
# Assay: Primary qHTS Assay for Inhibitors of Recombinant Selenoprotein Glutathione Peroxidase 1 (GPX1) (AID 1845191; active = well fitted inhibition curve with a large enough effect; note: nearly all actives have a fitted effect of over 65% in size)
# Details: recombinant GPX1, GR-coupled NADPH fluorescence, 15 min; series mostly up to 48.8 µM
# How it was run: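 Recombinant GPX1 (10 nM final) was preincubated with compound for 30 min at room temperature, then reacted with 1 mM GSH, 0.5 mM CHP, 0.5 mM NADPH and 100 nM glutathione reductase; NADPH fluorescence (340/450 nm) was read at 0 and 15 min.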
# Sequence of Glutathione peroxidase 1 (Homo sapiens) (P07203 whole entry, looked up): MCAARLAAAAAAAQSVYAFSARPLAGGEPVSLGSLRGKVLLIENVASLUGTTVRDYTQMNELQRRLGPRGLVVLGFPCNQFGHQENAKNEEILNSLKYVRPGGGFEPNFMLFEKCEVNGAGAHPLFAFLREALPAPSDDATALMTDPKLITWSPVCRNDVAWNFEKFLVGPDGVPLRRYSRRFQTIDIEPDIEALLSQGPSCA
row,SMILES,Potency
1,CC(Cc1ccc2c(c1)OCO2)NCC(O)c1ccc(O)c(O)c1 (stereo not given),inactive
2,CNC(C)[C@@H](O)c1ccc(O)cc1 (stereo not given in full),inactive
3,CCOC(=O)C=C(C)C=CC[C@@H](C)CCCC(C)C,inactive
4,CC1(C)[C@H](C=C(Cl)Cl)[C@@H]1C(=O)OCc1c(F)c(F)cc(F)c1F,inactive
5,O1[As]2O[As]1O2,inactive
6,CO[C@@H]1[C@H](C)OC(O[C@H]2CC(Oc3cc4cc5c(c(O)c4c(O)c3C)C(=O)[C@@H](OC3C[C@@H](OC4C[C@H](OC6C[C@](C)(O)[C@@H](OC(C)=O)[C@H](C)O6)[C@@H](O)[C@H](C)O4)[C@H](O)[C@@H](C)O3)[C@H]([C@@H](OC)C(=O)[C@@H](O)[C@H](C)O)C5)O[C@@H](C)[C@H]2OC(C)=O)C[C@@H]1O (stereo not given in full),inactive

# Biological target: Phospholipid hydroperoxide glutathione peroxidase GPX4 (Homo sapiens) (UniProt P36969)
# Assay: Primary qHTS Assay for Inhibitors of Recombinant Selenoprotein Glutathione Peroxidase 4 (GPX4) (AID 1845192; active = well fitted inhibition curve with a large enough effect; note: nearly all actives have a fitted effect of over 65% in size; note: potency is the fitted concentration of half-maximal effect)
# Details: recombinant GPX4, GR-coupled NADPH fluorescence, 15 min; series mostly up to 50 µM
# How it was run: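 GR-coupled readout: 100 nM GR, 1 mM GSH, 0.5 mM NADPH; NADPH fluorescence (ex 340/em 450 nm) read at t=0 and after 15 min RT. GPX4 200 nM, preincubated 30 min with compound; substrate 0.5 mM CHP.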
# Sequence of Phospholipid hydroperoxide glutathione peroxidase GPX4 (Homo sapiens) (P36969 whole entry, looked up): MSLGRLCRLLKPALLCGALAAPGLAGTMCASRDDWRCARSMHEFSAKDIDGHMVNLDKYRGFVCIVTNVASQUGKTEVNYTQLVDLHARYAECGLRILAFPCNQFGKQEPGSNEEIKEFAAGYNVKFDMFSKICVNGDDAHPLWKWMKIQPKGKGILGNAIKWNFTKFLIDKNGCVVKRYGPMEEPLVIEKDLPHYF
row,SMILES,Potency
1,CC(Cc1ccc2c(c1)OCO2)NCC(O)c1ccc(O)c(O)c1 (stereo not given),15.8 µM (active)
2,CNC(C)[C@@H](O)c1ccc(O)cc1 (stereo not given in full),inactive
3,CCOC(=O)C=C(C)C=CC[C@@H](C)CCCC(C)C,inactive
4,CC1(C)[C@H](C=C(Cl)Cl)[C@@H]1C(=O)OCc1c(F)c(F)cc(F)c1F,inactive
5,O1[As]2O[As]1O2,inactive
